Measured values taken from the supplement of paper PMC10849652.
The full data set covers some 7,900 targets. This sample favours those with a hit. About 0.6% of all pairs of compound and target were hits. Values without a mark were called inactive.

Legend:
Assay in all cases: log2 fold change, soluble protein after heating vs DMSO (PISA); higher = thermal stabilisation; K562 cells, 10 uM, 30 min; active = over 0.2 and 3.5 SD of the protein, either way, in both replicates (recomputed)
erlotinib = compound: C#Cc1cccc(Nc2ncnc3cc(OCCOC)c(OCCOC)cc23)c1 [erlotinib]
How it was run: (§1)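 Values are thermal stability changes relative to control samples and are taken from duplicates. They are stated as log2 fold changes. Before quantification by TMTpro 16plex LC-MS/MS with equalised channel sums, K562 cells at 2×10^6 cells/mL were treated with 10 μM compound for 30 min, heated in aliquots for 3 min across 48°C-58°C, pooled, extracted in PBS with 0.5% NP-40 at 4°C, and centrifuged at 21,000xg for 90 min to give the soluble supernatant.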

[1] = compound: C/C(=N\NC(=O)C1=CC(=CC=C1)S(=O)(=O)N2CCOCC2)/C3=C(C=CC(=C3)Cl)O
How it was run: as §1

[2] = compound: C1=CC(=C(C=C1Cl)C2=NC3=NC=CN=C3C(=N2)NC4=CC=NC=C4)F
How it was run: as §1

[3] = compound: C1=CC(=CC=C1C2=NC3=C(N2)C=C(C=C3)C(=O)N)OC4=CC=C(C=C4)Cl
How it was run: as §1

[4] = compound: C1=CC2=C(C=CC(=C2)/C=C\3/C(=O)NC(=NCC4=CC=CS4)S3)N=C1
How it was run: as §1

[5] = compound: C1=CC2=NC=CN=C2C=C1/C=C/3\C(=O)NC(=O)S3
How it was run: as §1

[6] = compound: C1=CC=C(C=C1)C2=NC(=C(N2)C3=CC=NC=C3)C4=CC(=C(C=C4)Cl)O
How it was run: as §1

[7] = compound: C1=CC=C2C(=C1)C3=NNC4=CC=CC(=C43)C2=O
How it was run: as §1

[8] = compound: C1CCN(C1)C(=O)NC2=CC=CC(=C2)NC3=NC=C(C(=N3)NCCC4=CN=CN4)Br
How it was run: as §1

[9] = compound: C1CN(CCC1(CC2=CC=C(C=C2)Cl)N)C3=NC=NC4=C3C=CN4
How it was run: as §1

Chain of UniProt Q15349 (Q15349 whole entry, looked up): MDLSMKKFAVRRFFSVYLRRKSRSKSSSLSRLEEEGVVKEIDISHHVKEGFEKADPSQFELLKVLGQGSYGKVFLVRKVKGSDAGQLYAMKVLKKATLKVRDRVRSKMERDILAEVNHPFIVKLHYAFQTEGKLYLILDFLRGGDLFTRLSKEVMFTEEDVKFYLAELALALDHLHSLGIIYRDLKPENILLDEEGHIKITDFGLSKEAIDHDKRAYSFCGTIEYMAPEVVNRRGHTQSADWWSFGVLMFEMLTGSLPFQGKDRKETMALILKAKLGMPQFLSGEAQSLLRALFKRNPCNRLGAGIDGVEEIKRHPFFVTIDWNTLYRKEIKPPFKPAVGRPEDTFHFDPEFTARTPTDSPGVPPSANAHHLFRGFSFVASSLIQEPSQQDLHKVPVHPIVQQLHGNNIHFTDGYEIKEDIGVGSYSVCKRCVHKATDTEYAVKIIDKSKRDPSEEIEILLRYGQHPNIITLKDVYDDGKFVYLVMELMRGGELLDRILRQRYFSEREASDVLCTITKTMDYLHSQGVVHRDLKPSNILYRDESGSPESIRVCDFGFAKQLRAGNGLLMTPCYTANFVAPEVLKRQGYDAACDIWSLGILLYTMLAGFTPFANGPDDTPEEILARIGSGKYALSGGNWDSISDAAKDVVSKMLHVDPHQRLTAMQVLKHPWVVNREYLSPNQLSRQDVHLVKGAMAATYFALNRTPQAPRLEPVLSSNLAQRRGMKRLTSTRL
Chain of UniProt Q04864 (Q04864 whole entry, looked up): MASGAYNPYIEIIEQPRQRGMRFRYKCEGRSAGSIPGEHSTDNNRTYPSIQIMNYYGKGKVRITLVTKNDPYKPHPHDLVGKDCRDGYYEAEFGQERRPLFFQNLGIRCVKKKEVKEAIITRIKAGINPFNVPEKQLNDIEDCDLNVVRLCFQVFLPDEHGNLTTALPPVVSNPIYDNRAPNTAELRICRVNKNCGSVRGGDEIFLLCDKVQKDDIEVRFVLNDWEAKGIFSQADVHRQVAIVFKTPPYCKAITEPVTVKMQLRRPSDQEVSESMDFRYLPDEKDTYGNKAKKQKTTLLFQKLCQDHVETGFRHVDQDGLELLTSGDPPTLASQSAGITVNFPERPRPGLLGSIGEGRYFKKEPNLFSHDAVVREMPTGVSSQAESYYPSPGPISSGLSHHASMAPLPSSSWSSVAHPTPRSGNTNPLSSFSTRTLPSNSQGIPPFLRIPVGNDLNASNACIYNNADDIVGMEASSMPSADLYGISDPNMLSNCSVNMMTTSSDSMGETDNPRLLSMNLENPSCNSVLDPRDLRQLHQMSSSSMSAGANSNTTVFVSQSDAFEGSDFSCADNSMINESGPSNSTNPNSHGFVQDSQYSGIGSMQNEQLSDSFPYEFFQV
Chain of UniProt Q8NBN7 (Q8NBN7 whole entry, looked up): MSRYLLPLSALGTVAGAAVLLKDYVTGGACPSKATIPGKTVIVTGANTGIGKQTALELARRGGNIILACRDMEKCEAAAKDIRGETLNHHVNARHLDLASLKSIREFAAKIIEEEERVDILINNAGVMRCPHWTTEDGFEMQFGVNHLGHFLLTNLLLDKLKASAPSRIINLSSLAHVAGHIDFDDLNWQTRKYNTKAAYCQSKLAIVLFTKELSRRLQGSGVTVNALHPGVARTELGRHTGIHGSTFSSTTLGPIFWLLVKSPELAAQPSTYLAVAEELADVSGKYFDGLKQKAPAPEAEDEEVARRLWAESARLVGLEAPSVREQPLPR
Chain of UniProt P11233 (P11233 whole entry, looked up): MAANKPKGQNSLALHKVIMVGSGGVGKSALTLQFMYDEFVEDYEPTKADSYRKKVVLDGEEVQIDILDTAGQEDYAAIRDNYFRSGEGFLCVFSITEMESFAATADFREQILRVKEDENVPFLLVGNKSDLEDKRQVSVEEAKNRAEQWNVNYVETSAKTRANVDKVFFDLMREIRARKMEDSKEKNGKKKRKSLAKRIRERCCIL
Chain of UniProt Q9NR46 (Q9NR46 whole entry, looked up): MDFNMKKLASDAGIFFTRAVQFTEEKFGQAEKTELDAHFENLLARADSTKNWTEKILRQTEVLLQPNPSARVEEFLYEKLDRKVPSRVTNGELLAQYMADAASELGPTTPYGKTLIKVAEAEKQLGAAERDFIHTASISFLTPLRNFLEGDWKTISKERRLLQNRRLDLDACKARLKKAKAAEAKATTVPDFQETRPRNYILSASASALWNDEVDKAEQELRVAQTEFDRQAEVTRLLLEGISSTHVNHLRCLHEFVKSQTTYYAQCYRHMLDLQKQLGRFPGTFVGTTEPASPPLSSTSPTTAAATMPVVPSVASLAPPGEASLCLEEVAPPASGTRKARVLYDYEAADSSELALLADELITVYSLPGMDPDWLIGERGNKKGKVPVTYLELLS
Chain of UniProt P04049 (P04049 whole entry, looked up): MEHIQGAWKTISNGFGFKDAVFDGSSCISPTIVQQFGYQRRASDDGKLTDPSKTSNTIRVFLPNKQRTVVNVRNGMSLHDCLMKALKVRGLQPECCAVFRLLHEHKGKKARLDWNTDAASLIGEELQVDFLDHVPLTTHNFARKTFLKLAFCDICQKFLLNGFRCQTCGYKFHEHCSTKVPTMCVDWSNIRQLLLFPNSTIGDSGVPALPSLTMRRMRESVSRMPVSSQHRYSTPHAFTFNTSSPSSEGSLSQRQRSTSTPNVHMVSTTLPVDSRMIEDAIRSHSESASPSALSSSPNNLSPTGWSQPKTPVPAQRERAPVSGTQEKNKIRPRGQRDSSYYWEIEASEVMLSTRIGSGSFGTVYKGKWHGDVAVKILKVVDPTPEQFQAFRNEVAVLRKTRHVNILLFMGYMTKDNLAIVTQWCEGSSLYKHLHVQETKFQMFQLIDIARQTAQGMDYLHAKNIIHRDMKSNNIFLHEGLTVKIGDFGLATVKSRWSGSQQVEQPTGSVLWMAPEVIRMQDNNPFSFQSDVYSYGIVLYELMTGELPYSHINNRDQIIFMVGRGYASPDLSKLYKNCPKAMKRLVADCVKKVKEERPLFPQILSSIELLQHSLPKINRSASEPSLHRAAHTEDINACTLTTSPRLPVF
Chain of UniProt Q01196 (Q01196 whole entry, looked up): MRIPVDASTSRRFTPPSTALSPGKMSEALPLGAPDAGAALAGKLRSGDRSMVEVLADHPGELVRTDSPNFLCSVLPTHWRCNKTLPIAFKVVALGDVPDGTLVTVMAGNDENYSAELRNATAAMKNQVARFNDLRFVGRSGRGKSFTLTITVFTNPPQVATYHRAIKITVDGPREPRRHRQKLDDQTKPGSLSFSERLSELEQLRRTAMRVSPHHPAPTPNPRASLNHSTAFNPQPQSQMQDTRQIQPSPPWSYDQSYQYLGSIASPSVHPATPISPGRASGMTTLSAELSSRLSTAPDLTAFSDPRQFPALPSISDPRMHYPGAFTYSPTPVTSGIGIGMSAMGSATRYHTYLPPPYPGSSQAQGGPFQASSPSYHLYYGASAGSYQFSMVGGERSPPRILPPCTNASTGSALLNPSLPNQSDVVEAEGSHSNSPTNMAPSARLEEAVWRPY
Chain of UniProt Q9BQY4 (Q9BQY4 whole entry, looked up): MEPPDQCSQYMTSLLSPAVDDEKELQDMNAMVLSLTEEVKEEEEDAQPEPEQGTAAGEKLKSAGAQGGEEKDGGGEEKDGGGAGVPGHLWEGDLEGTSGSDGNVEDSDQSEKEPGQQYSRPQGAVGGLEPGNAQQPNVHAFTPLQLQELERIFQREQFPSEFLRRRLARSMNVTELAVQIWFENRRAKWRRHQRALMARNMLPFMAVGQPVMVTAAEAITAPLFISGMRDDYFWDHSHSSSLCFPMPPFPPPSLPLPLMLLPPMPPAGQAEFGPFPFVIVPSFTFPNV
Chain of UniProt P62070 (P62070 whole entry, looked up): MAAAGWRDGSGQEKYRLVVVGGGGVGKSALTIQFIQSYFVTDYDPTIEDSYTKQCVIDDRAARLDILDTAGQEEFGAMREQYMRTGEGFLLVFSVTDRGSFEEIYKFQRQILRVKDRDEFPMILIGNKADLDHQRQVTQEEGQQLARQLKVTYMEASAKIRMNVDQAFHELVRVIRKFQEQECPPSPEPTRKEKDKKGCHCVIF
Chain of UniProt Q15050 (Q15050 whole entry, looked up): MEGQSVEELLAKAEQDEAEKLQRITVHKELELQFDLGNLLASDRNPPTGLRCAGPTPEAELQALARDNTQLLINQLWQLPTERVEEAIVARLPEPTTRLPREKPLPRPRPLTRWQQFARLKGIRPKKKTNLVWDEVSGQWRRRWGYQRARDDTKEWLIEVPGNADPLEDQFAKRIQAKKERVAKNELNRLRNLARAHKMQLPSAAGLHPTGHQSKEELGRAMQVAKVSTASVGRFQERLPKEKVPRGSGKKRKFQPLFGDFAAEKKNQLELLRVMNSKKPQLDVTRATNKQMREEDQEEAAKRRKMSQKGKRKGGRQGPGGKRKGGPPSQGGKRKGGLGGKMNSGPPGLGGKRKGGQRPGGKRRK
Chain of UniProt Q13530 (Q13530 whole entry, looked up): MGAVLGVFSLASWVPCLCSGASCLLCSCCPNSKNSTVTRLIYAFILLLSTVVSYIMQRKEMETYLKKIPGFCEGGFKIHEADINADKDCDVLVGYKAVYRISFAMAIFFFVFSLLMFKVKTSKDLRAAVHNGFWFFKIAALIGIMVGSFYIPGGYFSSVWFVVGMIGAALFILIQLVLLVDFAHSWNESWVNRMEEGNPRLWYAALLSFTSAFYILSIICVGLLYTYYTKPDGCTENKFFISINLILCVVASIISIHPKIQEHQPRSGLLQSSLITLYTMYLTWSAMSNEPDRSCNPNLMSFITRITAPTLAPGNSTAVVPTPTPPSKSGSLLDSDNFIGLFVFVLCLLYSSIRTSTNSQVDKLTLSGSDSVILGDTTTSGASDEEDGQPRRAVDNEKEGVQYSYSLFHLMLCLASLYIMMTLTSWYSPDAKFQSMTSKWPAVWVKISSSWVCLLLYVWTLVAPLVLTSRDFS
Chain of UniProt Q9H082 (Q9H082 whole entry, looked up): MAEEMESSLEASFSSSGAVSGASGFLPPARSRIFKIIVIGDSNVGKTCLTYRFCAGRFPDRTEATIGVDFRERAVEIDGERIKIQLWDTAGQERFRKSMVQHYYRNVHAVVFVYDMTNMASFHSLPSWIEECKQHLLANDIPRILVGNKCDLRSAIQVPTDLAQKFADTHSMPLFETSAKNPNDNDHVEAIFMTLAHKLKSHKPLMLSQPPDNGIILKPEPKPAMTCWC

Target	log2 fold change (erlotinib)	log2 fold change [1]	log2 fold change [2]	log2 fold change [3]	log2 fold change [4]	log2 fold change [5]	log2 fold change [6]	log2 fold change [7]	log2 fold change [8]	log2 fold change [9]
RPS6KA2 isoform 2 (UniProt Q15349)	0.008	0.092	-0.068	0.075	0.07	0.06	-0.132	-0.473 (active)	-0.058	-0.004
SERINC3 (UniProt Q13530)	-0.051	0.016	-0.064	0.041	-0.043	0.063	0.006	0.029	0.007	0.06
RAB3IL1 (UniProt Q8TBN0)	-0.007	-0.007	0.057	0.005	0.019	0.019	-0.02	-0.039	-0.004	-0.013
SH3GL1 (UniProt Q99961)	0.024	0.068	0.013	0.003	0.058	0.022	0.019	0.004	-0.047	-0.045
SLC19A1 (UniProt P41440)	-0.023	0.029	0.159	0.022	-0.006	0.103	0.118	-0.008	-0.009	0.08
SDHAF2 (UniProt Q9NX18)	-0.021	0.304 (active)	0.083	0.018	-0.102	0.051	-0.035	0.114	0.068	-0.091
RUNX1 isoform 8 (UniProt Q01196)	0.122	0.081	-0.03	0.048	-0.001	0.032	0.131	-0.033		
RDH13 (UniProt Q8NBN7)	0.019	-0.004	0.082	0.01	0.127	-0.024	0.005	0.007	0.05	0.007
RRS1 (UniProt Q15050)	-0.099	-0.205	-0.536	-0.003	-0.095	0.004	-0.18	-0.018	0.162	-0.219
RRAS2 isoform 4 (UniProt P62070)	0.002	-0.076	-0.046	0.015	-0.006	0.038	-0.015	-0.059	-0.085	0.093
SART3, A0A499FI31	-0.034	0.058	0.102	0.032	0.032	0.084	-0.004	-0.045	-0.078	-0.014
RALA (UniProt P11233)	0.087	-0.005	0.033	-0.05	0.005	0.056	-0.076	-0.045	-0.066	0.104
RNF220 (UniProt Q5VTB9)	0.017	0.034	0.017	0.011	0.034	0.03	0.026	0.011	-0.008	-0.022
RAB3GAP2 (UniProt Q9H2M9)	0.068	0.083	-0.043	-0.058	0.035	-0.011	-0.025	0.004	-0.068	-0.018
RAB33B (UniProt Q9H082)	0.059	0.031	0.028	-0.029	-0.08	-0.012	-0.079	0.025	-0.016	0.118
RBM4 (UniProt Q9BWF3)	0.02	0	-0.102	0.011	-0.012	0.054	-0.041	-0.035	0.012	-0.009
RAF1 isoform 2 (UniProt P04049)	-0.048	0.08	-0.129	0.04	0.197	0.02	0.513 (active)	0.01	-0.121	0.022
RDH10 (UniProt Q8IZV5)	0.122	0.065	0.024	0.003	0.204	-0.035	0.077	0.039	-0.008	0.235
REL (UniProt Q04864)	0.076	-0.013	-0.007	0.003	0.024	-0.037	-0.029	-0.013	-0.082	0.01
RIOK3 (UniProt O14730)	0.037	0.014	0.062	0.003	-0.019	0.048	-0.033	0.02	0.024	-0.025
RBM22 (UniProt Q9NW64)	-0.013	-0.037	-0.061	-0.009	-0.117	0.038	-0.084	-0.051	0	0.121
SH3GLB2 (UniProt Q9NR46)	0.048	0.081	-0.044	-0.021	0	0.01	-0.033	-0.021	-0.022	-0.013
SEC24A (UniProt O95486)	0.084	0.097	0.031	-0.018	0.033	-0.022	0.036	0.022	-0.026	0.011
RIOK2 (UniProt Q9BVS4)	-0.081	-0.064	-0.149	0.097	-0.043	-0.055	-0.01	0.055	0.035	-0.209
RAB9A (UniProt P51151)	0.037	0.05	0.017	0.016	0.046	-0.022	-0.005	-0.01	0.017	0.056
RHOXF2 (UniProt Q9BQY4)	-0.067	-0.137	-0.002	0.003	-0.06	0.054	0.06	-0.026	0.036	0.011
SLC1A5 (UniProt Q15758)	-0.001	0.003	0.043	0.002	-0.051	0.006	0.075	-0.046	-0.052	0.089
RPS27A (UniProt P62979)	-0.246	-0.143	-0.207	0.016	-0.136	-0.033	0.004	-0.062	0.111	-0.098
RPS15 (UniProt P62841)	-0.173	-0.259	-0.208	0.016	0.028	-0.092	0.036	-0.131	0.188	-0.138
RAC1 (UniProt P63000)	-0.066	-0.062	-0.003	0.053	-0.194	0.015	0.048	-0.05	0.017	0.005
